The supplement of paper PMC13380429

Tested on: Vero E6 infected with SARS-CoV-2
Assay: inhibition of SARS-CoV-2 cytopathic effect; higher = more antiviral protection, active = above 15
Details: 48 h

Measured: inhibition of SARS-CoV-2 cytopathic effect

CC(=O)OCC(=O)[C@@]12N=C(C)O[C@@H]1C[C@H]1[C@@H]3CCC4=CC(=O)C=C[C@]4(C)[C@H]3[C@@H](O)C[C@@]12C [Deflazacort (Calcort)]
inactive: 1 nM 2.25% | 8.33 nM -0.15% | 100 nM -11.5% | 833.33 nM 2.17% | 10000 nM 0.96%

COc1ccc(-n2c(SCCCN3C(=O)c4cccc5cccc(c45)C3=O)nnc2-c2ccncc2)cc1
inactive: 1 nM -0.26% | 8.33 nM 2.51% | 100 nM -0.79% | 833.33 nM -0.8% | 10000 nM -1.41%

CCOc1ccc2ccccc2c1C(=O)N[C@@H]1C(=O)N2[C@@H]1SC(C)(C)[C@@H]2C(=O)O [nafcillin]
inactive: 1 nM -2.44% | 8.33 nM 1.27% | 100 nM -1.26% | 833.33 nM -1.73% | 10000 nM -0.95%

CCCCC/C=C\C/C=C\C/C=C\CCCCC(=O)O [gamma-linolenic-acid]
inactive: 1 nM -0.6% | 8.33 nM -2.39% | 100 nM -2.33% | 833.33 nM -1.24% | 10000 nM -1.03%

CC(=O)OCC(=O)[C@@]1(O)CC[C@H]2[C@@H]3CCC4=CC(=O)CC[C@]4(C)[C@@]3(F)[C@@H](O)C[C@@]21C
inactive: 1 nM -1.46% | 8.33 nM -0.43% | 100 nM 0.97% | 833.33 nM -0.24% | 10000 nM 0.57%

CN(C)CCCO[C@@H]1[C@H]2OC(C)(C)O[C@H]2O[C@@H]1[C@H](O)CO [amiprilose]
inactive: 1 nM -4.79% | 8.33 nM -3.54% | 100 nM -5.54% | 833.33 nM -4.16% | 10000 nM -1.28%
